C diff HTS: inhibitors of Clostridium difficile growth; Clostridium difficile clinical isolate growth, OD600, 24 h; active compounds read low; growth activity, negative = inhibition, % at 16 µg/mL (by protocol); 0.25% of 86,000 active; AID 1259249;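 active = mean growth activity at or below -80% and every replicate also at or below -80%; inconclusive = mean at or below -80% but some replicate above -80%; inactive = mean growth activity above -80%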
Pf Dd2 inh: blocks growth of Plasmodium falciparum Dd2 parasites; P. falciparum Dd2 growth, SYBR Green, 72 h; active compounds read low; activity change, % at 10 µM; 2.3% of 94,000 active; in the data active = activity change below about -80%; inconclusive = no clear call, values can overlap the other calls
T cruzi growth-1: blocks T. cruzi growth in NIH3T3 culture; T. cruzi beta-gal in NIH3T3, GalScreen luminescence, 90 h; inhibition, % at 8.34 µM; 5.9% of 77,000 active;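 active = mean inhibition above about 93%, with at least 55% of replicates each passing it, limit read from the data, passing the limit was not always enough; inconclusive = only one of those two conditions holds; inactive = neither condition holds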
T cruzi growth-2: inhibitors of T. cruzi proliferation; shares compounds with T cruzi growth-1; T. cruzi beta-gal in NIH3T3, GalScreen luminescence, 90 h; inhibition, % at 8.35 µM; 72% of 5,600 active; AID 651739;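 active = mean replicate inhibition above about 95% and at least 55% of replicates individually reaching it, limit read from the data; inconclusive = only one of the two criteria is met; inactive = neither criterion is met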
T cruzi growth-3: inhibitors of T. cruzi proliferation | shares compounds with T cruzi growth-1 | T. cruzi beta-gal in NIH3T3, GalScreen luminescence, 90 h | inhibition, % at 2.09 µM | 21% of 5,600 active;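 active = mean inhibition above about 95%, with at least 55% of replicates also reaching it, limit read from the data; inconclusive = meets just one of the two conditions; inactive = meets neither condition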
NIH3T3 tox: NIH/3T3 (mouse) viability loss; shares compounds with T cruzi growth-1; NIH/3T3 viability, CellTiter-Glo ATP luminescence, 90 h; cytotoxicity (signal decrease), % at 8.35 µM; 14% of 5,600 active;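 active = mean signal decrease across replicates above about 35% based on untreated-well scatter, with enough replicates individually passing, limit read from the data; inconclusive = no rule stated though some were filed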
3T3 cytotox 2: cytotoxicity in mouse NIH/3T3 fibroblasts; shares compounds with T cruzi growth-1; NIH/3T3 viability, CellTiter-Glo ATP luminescence, 90 h; inhibition, % at 24.9 µM; 56% of 5,600 active;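 active = mean loss of cell viability signal at or above a set limit, and enough replicates individually reaching it; inconclusive = meets only the mean limit or only the replicate share; inactive = meets neither condition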
A number is an active result; 0 = inactive; ? = inconclusive; - = not tested or not shown; + = active, no number. Most compounds without a hit are left out; they make up all but 6.7% or so of the library.

SMILES | C diff HTS | Pf Dd2 inh | T cruzi growth-1 | T cruzi growth-2 | T cruzi growth-3 | NIH3T3 tox | 3T3 cytotox 2
C[C@@H]1CN([C@@H](C)CO)S(=O)(=O)c2ccc(-c3ccncc3)cc2O[C@@H]1CN(C)C(=O)c1cccc(F)c1 | 0 | 0 | 0 | - | - | - | -
C[C@@H]1CN([C@H](C)CO)C(=O)c2cc(C3=CCCCC3)cnc2O[C@H]1CN(C)Cc1ccccc1 | 0 | 0 | 0 | - | - | - | -
COCC(=O)N1CCCCN2[C@@H](CO)[C@H](c3ccc(C#Cc4ccccc4)cc3)[C@@H]2C1 | 0 | 0 | 97.2 | ? | 0 | 0 | 62.1
COc1ccc2c3c(n(C)c2c1)[C@@H](CO)N(Cc1ccccc1)CC31CCN(C(=O)C2CC2)CC1 | 0 | 0 | - | - | - | - | -
COc1cccc(-c2ccc3c(c2)O[C@H](CN(C)C(=O)C2CC2)[C@H](C)CN([C@H](C)CO)S3(=O)=O)c1 | - | 0 | 0 | - | - | - | -
COc1cccc(S(=O)(=O)N(C)C[C@@H]2OCc3ccccc3-c3c(n(C)c4ccccc34)C(=O)N([C@@H](C)CO)C[C@H]2C)c1 | 0 | 0 | 0 | - | - | - | -
C[C@@H](O)C#Cc1ccc([C@H]2[C@@H](CO)N3CCCCN(S(=O)(=O)Cc4ccccc4)C[C@H]23)cc1 | 0 | 0 | 0 | - | - | - | -
COCC(=O)N1C[C@H]2[C@@H](c3ccccc31)[C@@H](CO)N2C(=O)Nc1ccccc1Cl | 0 | 0 | 0 | - | - | - | -
C[C@@H]1CN([C@@H](C)CO)C(=O)Cc2cc(NC(=O)Cc3cn(C)c4ccccc34)ccc2O[C@@H]1CN(C)S(=O)(=O)c1ccc(Cl)cc1 | - | 0 | 0 | - | - | - | -
COC(=O)[C@H]1[C@H](CO)[C@H]2Cn3c(ccc(-c4ccccc4OC)c3=O)[C@H]2N1CC1CCCC1 | 0 | - | + | 0 | 0 | 0 | 28
Cc1ccccc1-c1cnc2c(c1)C(=O)N([C@H](C)CO)C[C@@H](C)[C@H](CN(C)Cc1ccncc1)O2 | 0 | 0 | 0 | - | - | - | -
COc1ccccc1S(=O)(=O)N1CC[C@@H]2[C@H](CO)N(C)c3ccc(C#Cc4cccc(F)c4)cc3[C@@H]21 | 0 | 0 | 0 | - | - | - | -
O=S(=O)(Cc1ccccc1)N1CCCCN2[C@H](CO)[C@H](c3ccc(-c4ccc(F)cc4)cc3)[C@H]2C1 | 0 | 0 | ? | 0 | 101.8 | 64.0 | 104.0
COc1ccc(NC(=O)N(C)C[C@H]2Oc3c(NC(=O)c4cc(C)nn4C)cccc3C(=O)N([C@@H](C)CO)C[C@H]2C)cc1 | 0 | 0 | 0 | - | - | - | -
C[C@@H]1CN([C@H](C)CO)C(=O)c2cc(C3=CCCCC3)cnc2O[C@H]1CN(C)C(=O)Cc1ccncc1 | 0 | 0 | - | - | - | - | -
C[C@@H]1CN([C@@H](C)CO)C(=O)c2cccc(NC(=O)Nc3ccc(F)cc3)c2O[C@@H]1CN(C)Cc1ccc(Cl)c(Cl)c1 | - | 0 | 0 | - | - | - | -
CO[C@H](CN(C)C(=O)Nc1ccc(C(F)(F)F)cc1)[C@H](C)CN(Cc1ccccc1Cl)[C@@H](C)CO | - | 0 | 114 | 101 | 100 | 50 | 104
C[C@@H]1CN([C@H](C)CO)S(=O)(=O)c2ccc(C3=CCCCC3)cc2O[C@@H]1CN(C)Cc1ccncc1 | 0 | 0 | 110 | 100 | 0 | 0 | 67
COc1ccccc1-c1ccc([C@H]2[C@@H](CO)N3CCCCN(C(=O)NC4CCCC4)C[C@@H]23)cc1 | 0 | 0 | 100 | 109 | 0 | 0 | 34
CO[C@@H]1CN(C)C(=O)c2ccc(NC(=O)Nc3cccc(Cl)c3)cc2OC[C@H](C)NC[C@H]1C | - | 0 | 0 | - | - | - | -
C[C@H]1CN([C@@H](C)CO)S(=O)(=O)c2ccc(C3=CCCCC3)cc2O[C@@H]1CN(C)C(=O)Cc1ccncc1 | 0 | 0 | 107 | 105 | 0 | 0 | 0
CN1c2ccc(Br)cc2[C@@H]2[C@@H](CCN2S(=O)(=O)c2cccc(F)c2)[C@H]1CO | 0 | 0 | ? | 106.2 | 0 | 0 | 34.6
C[C@H](CO)N1C[C@H](C)[C@@H](CN(C)Cc2ccc(Cl)c(Cl)c2)Oc2c(NC(=O)Nc3ccc(C(F)(F)F)cc3)cccc2C1=O | 0 | 0 | ? | 0 | 0 | 0 | 0
C[C@H]1CN([C@@H](C)CO)C(=O)c2cc(/C=C/c3ccccc3)cnc2O[C@H]1CN(C)Cc1ccccc1F | 0 | 0 | 116 | 104 | 0 | 0 | 41
C[C@H](O)C#Cc1cnc2c(c1)C(=O)N([C@@H](C)CO)C[C@@H](C)[C@@H](CN(C)C(=O)c1ccccc1)O2 | 0 | 0 | 0 | - | - | - | -
SMILES | C diff HTS | Pf Dd2 inh | T cruzi growth-1 | T cruzi growth-2 | T cruzi growth-3 | NIH3T3 tox | 3T3 cytotox 2
C[C@@H]1CN([C@@H](C)CO)S(=O)(=O)c2ccc(-c3ccncc3)cc2O[C@H]1CN(C)C(=O)CC1CC1 | 0 | 0 | 118.1 | 0 | 0 | 0 | ?
CC(C)CC#Cc1ccc2c(c1)O[C@@H](CN(C)Cc1ccccc1F)[C@H](C)CN([C@@H](C)CO)S2(=O)=O | - | 0 | 0 | - | - | - | -
C[C@@H]1CN([C@@H](C)CO)S(=O)(=O)c2ccc(-c3ccccc3)cc2O[C@@H]1CN(C)C(=O)C1CCCCC1 | 0 | 0 | 97.1 | 102.8 | 0 | 0 | 80.1
C[C@H](CO)N1C[C@H](C)[C@H](CN(C)C(=O)CCC(F)(F)F)OCCCC[C@H](C)Oc2ccc(NS(=O)(=O)c3cn(C)cn3)cc2C1=O | 0 | 0 | 0 | - | - | - | -
COc1cccc(S(=O)(=O)Nc2ccc3c(c2)OC[C@@H](C)N(Cc2cc(F)ccc2F)C[C@@H](C)[C@H](OC)CN(C)C3=O)c1 | - | 0 | 102 | 107 | 0 | 0 | 0
OC[C@@H]1[C@@H](c2ccccc2)C2(CN(CCC(F)(F)F)C2)N1Cc1ccccc1 | 0 | 0 | - | - | - | - | -
COCC(=O)N1CC(=O)N2[C@@H](CO)[C@@H](c3ccc(C#CC4CCCC4)cc3)[C@@H]2C1 | 0 | 0 | - | - | - | - | -
CCCC#Cc1ccc([C@H]2[C@@H](CO)N(C(=O)C3CCC3)[C@H]2C#N)cc1 | 0 | 0 | - | - | - | - | -
C[C@@H]1CN([C@H](C)CO)C(=O)c2cc(NS(=O)(=O)c3ccc(Cl)cc3)ccc2O[C@@H](C)CCCCO[C@@H]1CN(C)S(=O)(=O)c1ccc(F)cc1 | 0 | 0 | 105 | 104 | 109 | 0 | 0
C[C@H]1CN([C@@H](C)CO)C(=O)c2c(c3ccccc3n2C)-c2ccccc2CO[C@@H]1CN(C)S(=O)(=O)c1ccc(C(F)(F)F)cc1 | 0 | ? | - | - | - | - | -
CN(C)C(=O)C[C@@H]1C[C@@H]2c3cc(NC(=O)Nc4ccccc4F)ccc3O[C@@H]2[C@@H](CO)O1 | 0 | 0 | 0 | - | - | - | -
CN(C)CC(=O)Nc1ccc2c(c1)[C@H]1C[C@@H](CC(=O)NCc3ccccc3)O[C@@H](CO)[C@H]1O2 | - | 0 | 0 | - | - | - | -
C[C@H]1CN([C@@H](C)CO)C(=O)c2cc(NC(=O)C3CCCCC3)ccc2O[C@@H]1CN(C)CC1CC1 | 0 | 0 | 0 | - | - | - | -

High-throughput results: PubChem, Broad Institute
